The list is not random: actives were taken first. Their share in the collection is about 1.2%.
Tb PGK inh = T. brucei PGK inhibition; PGK/GAPDH coupled, Kinase-Glo luminescence, 60 min; actives 0.043% (n = 380,000); AID 602233; Potency, µM (titrated, usually from 57.5 µM), hits mostly inhibitors; further: nearly all actives have a fitted effect of over 60% in size
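Recombinant glycosomal PGK reaction used 1,3-bisphosphoglycerate generated in-well by GAPDH (100nM final) in 100mM TEA pH 7.6, 5mM MgCl2, 0.01% Tween-20. After 60 minutes at room temperature, ATP was read by Kinase-Glo Plus luminescence end-point.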
RGS4 inh = human RGS4 inhibition. P49798. Transcreener GDP fluorescence polarization, RGS4-accelerated GTP hydrolysis. Potency, µM (highest dose often 114 µM), actives largely listed as inhibitors. actives 0.039% (n = 390,000). AID 504845; further: nearly all actives have a fitted effect of over 75% in size
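MLSMR compounds (23 nl, pin-transferred) preincubated 10 min at room temperature with a 500nM (2x) first reagent, then RGS4 at 900nM (2x) plus Transcreener GDP mix added; fluorescence polarization (620/688 nm) read before and after 90 min at 30 °C.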
KCNH2 WT inh = inhibitors of human wildtype KCNH2 potassium channel; Q12809; actives 0.37% (n = 340,000); activity change, % at 1.84 µM; AID 720551; U2OS, BacMam KCNH2, thallium flux FluxOr; active compounds read low;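 active means maximum activity change below -70%; inconclusive means maximum activity change between -70% and -50%; inactive means maximum activity change above -50%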
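U2OS cells transduced with wild-type KCNH2 virus are loaded with FluxOr dye for 45 min, and thallium flux is measured in kinetic reads before and after stimulation buffer. Rate constants are normalized to DMSO controls.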
Pin1 inhibitor = blocks the human prolyl isomerase Pin1; Pin1 FP peptide displacement, HiFluor488, 10 min; Potency, µM (series often up to 115 µM), actives largely listed as inhibitors; actives 0.009% (n = 390,000); AID 504891; active means well fitted inhibition curve with a large enough effect in the polarisation, with a control signal flat, not every such curve was filed as active; inconclusive means small, poorly fitted or top-dose-only effect, or effect the other way, or a change in a side signal; inactive means no such curve, though single readings can be large or run the other way; the % refers to the polarisation
GCN5L2 inh = blocks human GCN5L2 histone acetyltransferase | Potency, µM (doses to about 58.9 µM), usual class: inhibitors | Q92830 | GCN5L2 HAT assay, ThioGlo1 CoA-SH fluorescence | actives 0.21% (n = 390,000) | AID 504327
Target sequence (Q92830 whole entry, looked up): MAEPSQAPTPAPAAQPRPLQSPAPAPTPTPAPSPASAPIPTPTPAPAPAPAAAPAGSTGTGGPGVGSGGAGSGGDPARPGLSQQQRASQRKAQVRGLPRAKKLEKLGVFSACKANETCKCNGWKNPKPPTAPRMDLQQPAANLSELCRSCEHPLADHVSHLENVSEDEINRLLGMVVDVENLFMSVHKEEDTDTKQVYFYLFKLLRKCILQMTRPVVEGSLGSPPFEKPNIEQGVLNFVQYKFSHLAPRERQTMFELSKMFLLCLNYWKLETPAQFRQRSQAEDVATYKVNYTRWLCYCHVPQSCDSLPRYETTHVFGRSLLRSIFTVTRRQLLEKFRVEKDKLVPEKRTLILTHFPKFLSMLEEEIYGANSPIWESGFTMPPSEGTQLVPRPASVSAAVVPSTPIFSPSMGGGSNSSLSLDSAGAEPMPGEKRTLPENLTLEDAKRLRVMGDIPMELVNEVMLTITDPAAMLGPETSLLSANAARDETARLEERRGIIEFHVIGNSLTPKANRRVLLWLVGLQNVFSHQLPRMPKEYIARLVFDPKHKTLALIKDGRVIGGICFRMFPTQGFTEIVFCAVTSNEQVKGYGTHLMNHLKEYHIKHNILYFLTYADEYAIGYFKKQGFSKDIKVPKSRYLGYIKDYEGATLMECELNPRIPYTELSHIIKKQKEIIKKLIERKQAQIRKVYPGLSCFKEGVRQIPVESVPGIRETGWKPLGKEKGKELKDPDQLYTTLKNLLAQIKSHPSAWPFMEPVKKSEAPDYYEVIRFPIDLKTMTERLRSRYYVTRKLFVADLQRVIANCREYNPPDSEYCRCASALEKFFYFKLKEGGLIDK
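qHTS, 1536-well. 20nM enzyme, pH 7.5 HEPES/EDTA/Tween-20 buffer; 15 min compound preinc., RT. Start: 75uM H3(1-25), 70uM AcCoA, 50uM ThioGlo1. Read Ex340/Em540 at t=0 (autofluorescence flag) and t=20 min.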
KCNH2 3.1 block = KCNH2 3.1 (human) potassium channel inhibition. activity change, % (tested at about 1.8 µM). actives 0.95% (n = 340,000). U2OS KCNH2 3.1, thallium flux FluxOr; active compounds read low;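 active means maximum activity change below -70%; inconclusive means maximum activity change from -70% to -50%; inactive means maximum activity change above -50%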;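 further: thallium influx rate constant from kinetic fluorescence after stimulation buffer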
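Steps: virus added to U2OS suspension (4 h, RT, dark); medium with 10% FBS added, cells plated, 37 C overnight; FluxOr/Red40 loading buffer 45 min RT; stimulation buffer, 2 min kinetic read; rate constant normalized.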
Each line names hits and unclear results; the compound was inactive in the other large screens. Unless noted, the call rests on the fitted dose curve; in most records, active means well fitted curve in the direction sought with a large enough effect; inconclusive means small, poorly fitted or top-dose-only effect, or another doubt; inactive means no such curve, though single readings can be large; an effect the other way counts as inactive or inconclusive.

c1ccc(OCCN2CCN(C(c3ccccc3)c3ccccc3)CC2)cc1	Pin1 inhibitor inconclusive, KCNH2 3.1 block -96.1
COc1cccc(OCC(O)CN2CCN(C(c3ccccc3)c3ccccc3)CC2)c1 (configuration not stated)	none (no result: GCN5L2 inh)
O=C1C(SCCO)=C(SCCO)C(=O)c2ccccc21	RGS4 inh 3.36µM, Pin1 inhibitor inconclusive
OC(COc1ccc2ccccc2c1)CN1CCN(c2ccc(F)cc2)CC1 (configuration not stated)	KCNH2 3.1 block -74
CCCN(CCC)CC(O)COc1ccc2c(c1)OCO2 (configuration not stated)	none
Cc1ccc(-c2noc(CN(C3CCCCC3)S(=O)(=O)c3ccc(C)cc3)n2)cc1	none (no result: KCNH2 WT inh, KCNH2 3.1 block)
CCOc1ccc2nc(NC(=O)CN3CCC(n4nnc5cc(F)ccc54)CC3)sc2c1	KCNH2 3.1 block -89.4
Cc1ccc(NC(=O)CN2C(=O)N/C(=C/c3ccccc3OCc3cccc(C(=O)O)c3)C2=O)cc1	Tb PGK inh 22.4µM, GCN5L2 inh inconclusive (no result: Pin1 inhibitor)
Cc1cccn2cc(CCNC(=O)c3ccco3)nc12	none
COc1ccc(C(CNC(=O)c2ccc(S(=O)(=O)N3CCCC3)cc2)N(C)C)cc1OC (configuration not stated)	none
CCOc1ccc(C(=O)C(C)OC(=O)Cn2[nH]c(=O)c3ccccc3c2=O)cc1 (configuration not stated)	KCNH2 3.1 block -73.2
N#Cc1ccccc1Cn1c(=O)n(CCCC(=O)NCc2ccc3c(c2)OCO3)c(=O)c2sccc21	none (no result: KCNH2 WT inh, KCNH2 3.1 block)
CCn1cc(C2=NC(C)CO2)c2ccccc21 (configuration not stated)	KCNH2 3.1 block -71
COc1ccc(NC(=O)Cn2c(SCc3ccc(F)cc3)nc3cccnc32)cc1OC	none (no result: KCNH2 WT inh, KCNH2 3.1 block)
O=C(Nc1ccc(Br)cn1)c1cccc(C(=O)Nc2ccc(Br)cn2)c1	KCNH2 3.1 block -77.0
COc1ccc(C(CNC(=O)c2cccc(S(=O)(=O)N3CCCc4ccccc43)c2)N(C)C)cc1 (configuration not stated)	KCNH2 3.1 block -74 (no result: GCN5L2 inh)
O=C(NCCc1ccncc1)Nc1ccc(Cl)c(Cl)c1	KCNH2 3.1 block -82
Cc1cc2c(cc1Cl)C(c1ccc3c(c1)OCO3)CC(=O)O2 (configuration not stated)	none (no result: Tb PGK inh, RGS4 inh, KCNH2 WT inh, Pin1 inhibitor, KCNH2 3.1 block)
COc1cccc(CC(O)CC2c3c(cc4c(c3OC)OCO4)CCN2C)c1 (configuration not stated)	KCNH2 3.1 block -70.7 (no result: GCN5L2 inh)
CN(C)S(=O)(=O)c1ccc(-c2cn3ccccc3n2)cc1	none
Cc1ccc(C)c(N2CCN(C(=O)Cn3cnc4onc(-c5ccc(F)cc5)c4c3=O)CC2)c1	none (no result: KCNH2 WT inh, KCNH2 3.1 block)
OC(CN1CCN(C(c2ccccc2)c2ccccc2)CC1)c1ccc(Br)cc1 (configuration not stated)	KCNH2 WT inh -103.1, KCNH2 3.1 block -103.9
Cc1c(Cl)cccc1NC(=O)c1cc(-c2ccccc2O)n[nH]1	KCNH2 3.1 block -103
CC(C)(C)C(=O)/C(C#N)=C/c1cccs1	none
Nc1nc(-c2ccc(F)cc2)cs1	none
Cc1cc(N2CCN(c3ccc(C(F)(F)F)cc3[N+](=O)[O-])CC2)c2ccccc2n1	KCNH2 WT inh -97.9, Pin1 inhibitor inconclusive, KCNH2 3.1 block -101.7
COc1cccc(CN2CCCN(S(=O)(=O)c3ccc(Br)cc3)CC2)c1	KCNH2 WT inh -88
COc1cc(C(=O)NCc2nc(C)cs2)ccc1OC1CCN(C(C)=O)CC1	KCNH2 3.1 block -76.4
CCOc1ccc(C2=Nn3c(nnc3-c3ccccc3)SC2)cc1Cl	KCNH2 3.1 block -202.8
CCOC(=O)c1[nH]c2ccc(F)cc2c1NC(=O)CN1CCc2cc(OC)c(OC)cc2C1	none (no result: Tb PGK inh, RGS4 inh, KCNH2 WT inh, Pin1 inhibitor, KCNH2 3.1 block)
O=C1C2=C(C(=O)c3ccccc31)C1O[C@](c3ccsc3)(Cc3ccccc31)O2	none (no result: Tb PGK inh, RGS4 inh, KCNH2 WT inh, Pin1 inhibitor, KCNH2 3.1 block)
Cc1cccc(C=Nc2ccc3c4c(cccc24)CC3)c1O	GCN5L2 inh 20µM
CCc1cccc(NC(=O)Cn2c(=O)n(-c3ccccc3C)c(=O)c3c2c2cc(C)ccc2n3C)c1	none (no result: KCNH2 WT inh, KCNH2 3.1 block)
COc1cccc(/C=C2/NC(=O)N(CC(=O)Nc3ccc(C)cc3)C2=O)c1OCc1cccc(C(=O)O)c1	none (no result: Pin1 inhibitor)
Cc1cc(C)c2c(CN3CCN(Cc4ccc5c(c4)OCO5)CC3)cc(=O)oc2c1C	KCNH2 3.1 block -92
CCN1/C(=C/c2ccc3cc(C)cc(C)c3[n+]2CC)Sc2cc(C)ccc21	RGS4 inh inconclusive, Pin1 inhibitor inconclusive
